# Where “and” joins values, the source holds several entries; their conditions need not be identical. Equal values may be shown once. In all, about 290,000 compounds went through this assay and about 27,000 (9.3%) were called active. The list comes from a sample in which actives are over-represented; it also holds similar structures and randomly drawn compounds. A number with no mark means an inactive call. No stated cut-off is given here; in the data, active means inhibition mostly above about 28% (no sharp cut-off); inactive means mostly below about 43%.
# Test: A qHTS for Small Molecule Inhibitors of Shiga Toxin; further: 0% is about no effect
# Conditions: Vero cells, Shiga toxin protein synthesis inhibition reporter; at 38.7 µM, stronger effect = higher value
row,SMILES,inhibition
1,O=C(NNS(=O)(=O)c1ccc(F)cc1)C1CCCCC1,-10.2%
2,CCOC(=O)c1cc2cc(C)ccc2[nH]1,168% (active)
3,CCCCNC(=O)C1CCC(=O)N1CCc1ccccc1 (stereo not drawn),2.74%
4,Cc1ccc(C(=O)Nc2ccc3c(c2)OCO3)cc1S(=O)(=O)N1CCCCC1,43.9%
5,c1cncc(-c2nnc3n2C2(CCCCC2)Cc2ccccc2-3)c1,-14.6%
6,COc1cccc(CNCc2ccc3c(c2)OCO3)c1,-0.994%
7,Cc1noc(C)c1CSCC(=O)N(CCC(C)C)c1c(N)n(Cc2ccccc2)c(=O)[nH]c1=O,6.62%
8,C/C(=C\C(=O)c1cccnc1)Nc1ccc(C)c(C)c1,43.6%
9,CCc1ccccc1NC(=O)[C@@H]1CCC(=O)N1C1OC(=O)c2c1ccc(OC)c2OC (stereo partly drawn),-2.37%
10,O=C(O)c1ccccc1-c1ccccc1C(=O)NCCc1ccccc1,23.5%
11,Cc1ccc(NC2CCCN(C(=O)CCc3cn[nH]c3)C2)cc1C (stereo not drawn),9.62%
12,COc1ccc2c(c1OC)C(=O)N(c1ccc(O)cc1)C2,29.7%
13,Cc1cc(-c2n[nH]c(=S)n2/N=C/c2ccco2)n[nH]1,-9.01%
14,COC(=O)c1ccc(NC(=O)CSc2nnc(CNc3ccc(OC)cc3)n2C)cc1,24.4%
15,CCn1nccc1C(=O)Nc1ccc(Cl)c(Cl)c1,81% (active)
16,CC(C)[C@H](NC(=O)OCc1ccccc1)C(=O)OCc1ccccc1,25.1%
17,O=C(CN1CCSCC1)N/N=C/c1ccc(Cl)cc1,29.2%
18,O=C(O)c1ccccc1C(=O)Nc1ccccc1[N+](=O)[O-],0.458%
19,O=C(Cc1c(F)cccc1Cl)N1CCN(C(=O)c2ccco2)CC1,-5.75%
20,Cc1cc(NC(=O)[C@H](C)NC(=O)c2ccco2)ccc1Br,4.7%
21,Nc1[nH][nH]c(=O)c1N=Nc1ccc2c(c1)OCO2,74.5% (active)
22,COc1ccc(CN2C3CCCC2CC(NC(=O)c2cccc(F)c2)C3)cc1 (stereo not drawn),14.6%
23,CCCc1ccc(OCCNC(=O)c2ccccc2Br)cc1,34.3%
24,O=C(NC(=S)N1CCCCC1c1cccnc1)c1ccccc1 (stereo not drawn),3.14%

row,SMILES,inhibition
1,CCCCNC(=O)C1(O)c2ccccc2NC(=O)N1c1ccc(Cl)cc1 (stereo not drawn),20.3%
2,Cc1cc(C)c2nc3nc(C)cc(C)c3c(N)c2c1,32.6% (active)
3,Cn1nccc1NS(=O)(=O)c1ccc(F)cc1,160% (active)
4,COc1ccc(Nc2oc(-c3ccccc3Cl)nc2C#N)cc1,20.6%
5,Nc1nc(-c2sc3nc4c(cc3c2N)CCCC4)nc(N2CCOCC2)n1,58.2% (active)
6,COc1ccc(NC(=O)c2ccco2)cc1NC(=O)c1ccc(C#N)cc1F,-2.14%
7,Cc1cc(CO)nn1-c1ccc([N+](=O)[O-])cc1,12.4%
8,CC(C)C(c1nnnn1C1CCCCC1)N1CCN(C(=O)c2ccco2)CC1 (stereo not drawn),-10.3%
9,CCCc1cc(=O)oc2cc(OCC(=O)Nc3ccc(CN4CCOCC4)cc3)c(Cl)cc12,-1.59%
10,Cc1cc(C(=O)CSc2nc(N)cc(=O)[nH]2)c(C)n1-c1cccc(F)c1,3.21%
11,O=C(NCc1cccnc1)c1ccccc1NC(=O)c1c(F)cccc1F,-17.6%
12,COc1ccc(C(=O)NCCn2nc(C)cc2C)cc1OC1CCN(C(C)=O)CC1,-11.5%
13,Cc1ccc(NC(=O)Nc2cccnc2)cc1,29% (active)
14,Cc1nc(C)c(C(=O)Nc2cccc(C)c2C)o1,-7.98%
15,O=C(COc1ccccc1)N1CCc2ccccc2C1,38.7%
16,COc1ccc(C(=O)CSc2nccc(=O)[nH]2)cc1,11%
17,CCC(C)(C)NC(=O)CN(C(=O)C(=O)Nc1ccc2c(c1)OCCO2)C(C)(C)CC,15.3%
18,CCOc1cccc(-n2nnnc2-c2ccc(OC)cc2)c1,0.378%
19,C=CCNC(=S)N/N=C/c1ccc(OCc2ccccc2)cc1,-15.4%
20,COC(=O)CCc1ccccc1S(=O)(=O)N(CCC(=O)OC)Cc1ccccc1,-5.55%
21,CCOc1cc(C2/C(=C(/O)c3ccc(S(=O)(=O)N4CCCCC4)cc3)C(=O)C(=O)N2CCOC)ccc1O (stereo not drawn),-10.6%
22,COc1ccc(-c2c3c(=O)n(C)c(=O)n(C)c3cn2-c2cccc(OC)c2)cc1,4.73%
23,CC1CCCCC1NC(=O)c1cn(C)c2ccc(S(=O)(=O)N3CCOCC3)cc2c1=O (stereo not drawn),-15.7%
24,CCN1C(=S)N[C@@H](CCc2ccccc2)[C@H](C(=O)OC)[C@H]1C,-2.85% and 15.7%

row,SMILES,inhibition
1,Cc1ccc(OCC(=O)Nc2ccc(-c3nnc(-c4ccco4)o3)cc2)cc1,22.1% (active)
2,CCCCCOc1ccc(CSC2=NCCN2)cc1[N+](=O)[O-],63.7% (active)
3,COc1ccc(NC(=O)CC2C(=O)NC3CCCCC3N2C(=O)c2ccc(F)cc2)cc1 (stereo not drawn),-4.42%
4,COc1ccc(C(=O)NC(=S)NC2CCCCC2)cc1,91.2% (active)
5,COc1cc2c(cc1OC)/C(=C/C(=O)c1ccc(NC(C)=O)cc1)NCC2,-6.51%
6,Cc1cccc(C(=O)NNC(=O)CSc2nnc(C(C)C)n2C)c1,-2.77%
7,COc1ccc2cc(-c3[nH]ncc3CNCCn3nc(C)cc3C)ccc2c1,67.7% (active)
8,Cc1nc2ccccc2c(-c2ccccc2)c1C(=O)c1ccccc1,-2.44%
9,COc1ccc2oc(=O)c(C(=O)N3CCCC3)cc2c1,-3.3%
10,COc1cccc(NC(=O)c2nn(-c3ccc(OC)cc3OC)c(=O)c3ccccc23)c1,-8.21%
11,S=C(NCCc1ccccc1)NCc1ccccc1Cl,18.4%
12,COc1cccc(NC(=O)CN(C)CC(=O)Nc2ccc3c(c2)CCC3)c1,-9.55%
13,Cc1ccc(S(=O)(=O)Cc2cc(-c3ccc(Cl)cc3)no2)cc1,8.79%
14,C=CCOc1ccc(/C=C/C(=O)OCC(=O)NC2CCCCCC2)cc1,1.6%
15,CCCCCCSc1nsc(N)n1,59.2% (active)
16,O=C(COC(=O)c1n[nH]c2ccccc12)NCc1ccccc1,-4.54%
17,Cc1ccc(-n2c(C)cc(/C=N/Nc3ccc([N+](=O)[O-])cn3)c2C)c(C)c1,50.3%
18,COc1cccc(CNC(=O)C2CC(=O)N(C3CCCCCCC3)C2)c1 (stereo not drawn),-10.4%
19,O=C(Nc1cccc(F)c1)NC1CCCCCCC1,159% (active)
20,Nc1c(NCCc2ccccc2)c2ccccc2oc1=O,60.3% (active)
21,Cc1c(CN2CCC(n3nccc3NC(=O)CCc3ccccc3)CC2)cnn1C,4.45%
22,COc1ccc(C(=O)NC2CC(C)(C)Cc3c2cnn3-c2ccccc2C)o1 (stereo not drawn),-10.5%
23,Cc1[nH]c2ccccc2c1C(=O)CN1CCCC(C)C1 (stereo not drawn),-6.74%
24,O=C(O)Cc1sc(-c2ccccc2)nc1-c1cccs1,47.2%

row,SMILES,inhibition
1,COc1ccccc1-c1cnn2c(N3CCOCC3)cc(C)nc12,87.6% (active)
2,O=C(CCN1CCCO1)N1CCCC(N2CCN(c3cccc(C(F)(F)F)c3)CC2)C1 (stereo not drawn),3.43%
3,Cc1cc(=O)oc2cc(OCC(=O)N3CCN(c4ccc(F)cc4)CC3)c(Cl)cc12,-2.97%
4,CCCOc1ccc(-c2c(C(=O)N/N=C/c3ccco3)nnn2-c2nonc2N)cc1,-3.97%
5,NC(=O)c1cc(-c2cccnc2)nc2ccc(Br)cc12,20%
6,Cn1c(CC(=O)Nc2ccc(F)cc2)nnc1SCC(=O)NC1CCCCC1,-5.18%
7,CC1(C)NC(=O)N(CC(=O)Nc2cc(C(F)(F)F)cc(C(F)(F)F)c2)C1=O,10.9%
8,S=C(Nc1cccc(Cl)c1)Nc1ccc2cn[nH]c2c1,34.5%
9,Cc1cc2nc(-c3ccc(NC(=O)c4cccnc4)cc3)oc2cc1C,101% (active)
10,Cc1ccc(C2Nc3cccc4cccc(c34)N2)cc1,-10.1%
11,CCC1=Nc2cc(C(=O)NCCCN3CCOCC3)ccc2Sc2ccc(Br)cc21,-9.37%
12,CCOC(=O)c1sc(=NC(=O)c2ccc(Br)cc2)n(C)c1C,-5.35%
13,CCCCCC(O)(CCN1CCCCC1)c1ccccc1 (stereo not drawn),-8.74%
14,CC(C)[C@@H]1COC(c2cccc(C3=N[C@H](C(C)C)CO3)c2)=N1,46.5% (active)
15,O=C(O)c1ccc(COCC(F)(F)F)cc1,8.49%
16,O=C(NNC(=O)C1C2CCC(C2)C1C(=O)O)c1ccc(Cl)cc1 (stereo not drawn),57.3% (active)
17,CCOc1ccc(N(CC(=O)NCC2CCCO2)S(=O)(=O)c2ccc(C)cc2)cc1 (stereo not drawn),-4.82%
18,CCN(C(=O)COC(=O)c1ccc(COc2ccc3c(C)cc(=O)oc3c2)cc1)C1CCS(=O)(=O)C1 (stereo not drawn),33%
19,COc1ccc(C(C(=O)NCC2CCCO2)N(C(=O)Cn2nnc3ccccc32)c2ccc(NC(C)=O)cc2)cc1OC (stereo not drawn),-9.93%
20,Cc1ccc(N(CC(=O)Nc2cccc(N(C)S(C)(=O)=O)c2)S(C)(=O)=O)cc1,-15.9%
21,Cc1nc(-c2ccc(F)cc2)c(CC(=O)N2CCN(S(=O)(=O)c3ccc(F)cc3)CC2)s1,26.6%

# Source: PubChem BioAssay AID2315 (National Center for Advancing Translational Sciences (NCATS), 2010)
